# Values joined by “and” are separate entries in the source; they are usually repeats but may differ in a detail not shown here. Identical values can stand only once. The source holds several records for some structures; these can differ, active in one and inactive in another. Active and inactive are the calls of the source. Rule as the data show it, unless noted: active = inhibition above about 80%; inactive = the rest.
# Key:
# [1] = LFS_MB_1R medulloblastoma cell growth inhibition, synergistic combos for chromothripsis tumors, cisplatin or BGB combos (AID 1671452); details: LFS_MB_1R medulloblastoma cells, stronger effect = higher value;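 also: cells exposed for 96 hours before readout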
# [2] = CRL2098 osteosarcoma cell growth inhibition, synergistic combos for chromothripsis tumors, BGB or cisplatin IC20 combos (AID 1671454); details: CRL2098 osteosarcoma cells, drug combinations, stronger effect = higher value;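 also: cells exposed for 96 h before readout; 0% = vehicle DMSO and 100% = killing by high DMSO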
# [3] = HD-MB03 medulloblastoma cell growth inhibition, synergistic combos for chromothripsis tumors, BGB or cisplatin IC20 combos (AID 1671455; in the data active = inhibition above about 83%;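 also: 0% = vehicle DMSO and 100% = high DMSO as cytotoxic control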); details: HD-MB03 medulloblastoma cells, stronger effect = higher value
# [4] = UWB1.289 ovarian carcinoma cell growth inhibition, synergistic combos for chromothripsis tumors, BGB or cisplatin combos (AID 1671456); details: UWB1.289 ovarian carcinoma cells, stronger effect = higher value;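 also: cells exposed to compound for four days; 0% = vehicle DMSO and 100% = killing by high DMSO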
# [5] = LFS_MB_2R medulloblastoma cell growth inhibition, synergistic combos for chromothripsis tumors, cisplatin combos (AID 1671457); details: LFS_MB_2R medulloblastoma cells, stronger effect = higher value;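 also: cells exposed to compound for four days before readout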
# [6] = UWB1.289_BRCA1 ovarian cancer growth, cell-based, BGB or cisplatin combinations (AID 1671459); details: UWB1.289 BRCA1 ovarian carcinoma, drug combinations, stronger effect = higher value
# [7] = human astrocyte viability loss, single and combined drugs, cytotoxicity control for chromothriptic childhood tumor combination screen, cell-based, BGB or cisplatin IC20 combos (AID 1671460); details: Human astrocytes, drug combinations, stronger effect = higher value;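 also: cells exposed to compounds for 96 hours before viability readout; 0% = vehicle and 100% = killing control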
# [8] = growth inhibition of CRL1545 osteosarcoma cells, cell-based, cisplatin and BGB IC20 combos (AID 1671464); details: stronger effect = higher value;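 also: cells exposed to compound for 96 hours before readout; 0% = vehicle DMSO and 100% = high DMSO killing control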
# [9] = liver-stage malaria parasite growth inhibition, primary screen, cell-based, HepG2, luciferase luminescence, HepG2 viability (AID 624349; in the data active = parasite load remaining mostly below about 12%, no sharp cut-off; inactive = mostly above about 10%;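 also: 100% = mean of DMSO negative control wells on the same plate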); details: P. berghei liver stage in HepG2, luciferase luminescence, concentration not given here; parasite load remaining: stronger effect = lower value; viability: measured here: HepG2 viability without parasites
# [10] = inhibitors of Cryptococcus chitosan production, flow cytometry, Cibacron Brilliant Red staining (AID 1347148; call rule not given here;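 also: compound exposure lasted three days at 37 degrees C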); details: Cryptococcus neoformans chitosan, stronger effect = lower value; at 10 µM unless noted
# [11] = kinase inhibitors against Plasmodium liver-stage infection, cell-based, known kinase inhibitor set, luminescence, hepatoma host viability (AID 624392; call rule not given here;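 also: infected cells incubated roughly two days before readout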); details: Plasmodium liver stage in hepatoma cells, luciferase luminescence, concentration not given here; liver cell % of control: measured here: host liver cell viability; parasite % of control: stronger effect = lower value
# [12] = measured here: combination with BGB IC40, at 0.05 µM
# [13] = measured here: combination with cisplatin, at 0.5 µM
# [14] = measured here: combination with cisplatin, at 5 µM
# [15] = measured here: combination with BGB at IC20, at 0.5 µM
# [16] = measured here: combination with cisplatin at IC20, at 0.5 µM
# [17] = measured here: combo with BGB at IC20, at 0.5 µM
# [18] = measured here: combo with cisplatin at IC20, at 0.5 µM
# [19] = measured here: inhibition with BGB combination, at 0.05 µM
# [20] = measured here: inhibition with cisplatin combination, at 0.05 µM
# [21] = BGB combination, concentration series, at 5 µM
# [22] = cisplatin combination, concentration series, at 5 µM
# [23] = measured here: combo with BGB IC20, at 0.5 µM
# [24] = measured here: combo with cisplatin IC20, at 0.5 µM
# [25] = measured here: with BGB IC20 combination, at 0.5 µM
# [26] = measured here: with cisplatin IC20 combination, at 0.5 µM
structure (smiles),measurement,setting,value
Cc1[nH]c2ccccc2c1CCNCc1ccc(/C=C/C(=O)NO)cc1,inhibition,[1]; at 0.5 µM,93.3% (active) and 50.3% (inactive)
same,inhibition,[1]; [12],50.6% and -33.1%
same,inhibition,[1]; [13],94.8% and 59%
same,inhibition,[1]; [14],101% and 94.7%
same,inhibition,[2]; at 0.5 µM,96% (active) and 13.2% (inactive)
same,inhibition,[2]; [15],95% and 15.5%
same,inhibition,[2]; [16],96.9% and -1.5%
same,inhibition,[3]; at 0.5 µM,99.9% (active) and 93.8% (active)
same,inhibition,[3]; [17],99.8% and 96.6%
same,inhibition,[3]; [18],99.9% and 99.7%
same,inhibition,[4]; at 0.5 µM,82.2% (active) and 51.9% (inactive)
same,inhibition,[4]; [19],27.3% and -1.85%
same,inhibition,[4]; [20],42.8% and 21.6%
same,inhibition,[5]; at 0.5 µM,91.3% (active) and 29.2% (inactive)
same,inhibition,[5]; [13],101% and 47.2%
same,inhibition,[5]; [14],109% and 98.7%
same,inhibition,[6]; [21],121% and 109%
same,inhibition,[6]; at 0.5 µM,90.3% (active) and 56.4% (inactive)
same,inhibition,[6]; [22],127% and 128%
same,inhibition,[7]; at 0.5 µM,101% (active) and 33.3% (inactive)
same,inhibition,[7]; [23],102% and 30.8%
same,inhibition,[7]; [24],99.8% and 22.1%
same,inhibition,[8]; at 0.5 µM,96.5% (active) and 85.3% (active)
same,inhibition,[8]; [25],95.5% and 73.9%
same,inhibition,[8]; [26],96.9% and 90.9%
same,inhibition,"[8]; single agent, at 0.05 µM",93.3% and 52.8%
same,inhibition,"[8]; single agent, at 5 µM",98.9% and 97.5%
Cn1c2ccccc2c2c3c(c4c5ccccc5n(CCC#N)c4c21)CNC3=O,parasite load remaining,[9],110% (inactive)
same,viability,[9],92.8%
same,fold fluorescence,[10],3.75 [at 132.1 µM] (inactive)
O=C(Nc1cn[nH]c1-c1nc2ccc(CN3CCOCC3)cc2[nH]1)NC1CC1,liver cell % of control,[11],44.3% and 46.2% and 49.7%
same,parasite % of control,[11],0.367% (inactive) and 0.333% (inactive) and 0.278% (inactive)
CN(C)CCN1C(=O)c2cccc3cc(N)cc(c23)C1=O,inhibition,[1]; at 0.5 µM,-23% (inactive)
same,inhibition,[1]; [12],-41.2%
same,inhibition,[1]; [13],-45%
same,inhibition,[1]; [14],16.5%
same,inhibition,[2]; at 0.5 µM,-63% (inactive)
same,inhibition,[2]; [15],-22.2%
same,inhibition,[2]; [16],-129%
same,inhibition,[3]; at 0.5 µM,1.51% (inactive)
same,inhibition,[3]; [17],-11.9%
same,inhibition,[3]; [18],14.4%
same,inhibition,[4]; at 0.5 µM,-5.91% (inactive)
same,inhibition,[4]; [19],-1.98%
same,inhibition,[4]; [20],-18.9%
same,inhibition,[5]; at 0.5 µM,-25.1% (inactive)
same,inhibition,[5]; [13],-29.2%
same,inhibition,[5]; [14],-2.51%
same,inhibition,[6]; [21],38.8%
same,inhibition,[6]; at 0.5 µM,-2.87% (inactive)
same,inhibition,[6]; [22],37.9%
same,inhibition,[7]; at 0.5 µM,2.38% (inactive)
same,inhibition,[7]; [23],-2.82%
same,inhibition,[7]; [24],-2.98%
same,inhibition,[8]; at 0.5 µM,-31.5% (inactive)
same,inhibition,[8]; [25],-17.6%
same,inhibition,[8]; [26],-40.7%
same,inhibition,"[8]; single agent, at 0.05 µM",-14.5%
same,inhibition,"[8]; single agent, at 5 µM",59.5%
O=C(O)[C@H](Cc1c[nH]c2ccccc12)N1C(=O)c2ccccc2C1=O,inhibition,[1]; at 0.5 µM,-21% (inactive)
same,inhibition,[1]; [12],-49.9%
same,inhibition,[1]; [13],-9.64%
same,inhibition,[1]; [14],-81.2%
same,inhibition,[2]; at 0.5 µM,-82% (inactive)
same,inhibition,[2]; [15],-46.6%
same,inhibition,[2]; [16],-131%
same,inhibition,[3]; at 0.5 µM,-20.5% (inactive)
same,inhibition,[3]; [17],-26.8%
same,inhibition,[3]; [18],-27.1%
same,inhibition,[4]; at 0.5 µM,-10.8% (inactive)
same,inhibition,[4]; [19],-20.2%
same,inhibition,[4]; [20],-43.5%
same,inhibition,[5]; at 0.5 µM,-17.3% (inactive)
same,inhibition,[5]; [13],-13%
same,inhibition,[5]; [14],-8.45%
same,inhibition,[6]; [21],-11.5%
same,inhibition,[6]; at 0.5 µM,-15.7% (inactive)
same,inhibition,[6]; [22],-28.9%
same,inhibition,[7]; at 0.5 µM,-2.94% (inactive)
same,inhibition,[7]; [23],-8.01%
same,inhibition,[7]; [24],4.01%
same,inhibition,[8]; at 0.5 µM,-39.1% (inactive)
same,inhibition,[8]; [25],-34.3%
same,inhibition,[8]; [26],-43.9%
same,inhibition,"[8]; single agent, at 0.05 µM",-29.1%
same,inhibition,"[8]; single agent, at 5 µM",-40.2%

# Reference: PubChem BioAssay
